Several values for one entry are separate records, joined by “and”; a condition that tells them apart may be missing. Equal values may be shown once. The campaign covered roughly 400,000 compounds. About 13,000 (3.2%) were called active. About 18% were inconclusive and are not listed. The call rests on the fitted dose curve; in most records, active means well fitted cell-killing curve with a large enough effect; inconclusive means small, poorly fitted or top-dose-only effect, or effect the other way; inactive means flat fitted curve, though single readings scatter. For the sample, actives were picked, then their nearest neighbours and some compounds at random.
test: qHTS assay for MDR1-selective chemotherapeutics: Primary screen using the drug-selected MDR subline cells KB-V1; settings: KB-V1 MDR cells viability, CellTiter-Glo, 72 h; series mostly up to 46.1 µM; activity change, negative = cytotoxicity: at the top concentration; further: nearly all actives have a fitted effect of over 60% in size
In short: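 KB-V1, DMEM (no phenol red) + 10% FBS; cpd pin-transferred, titration series; 72 h, 37 degrees C; CellTiter-Glo, luminescence. Data normalized, curve-fit.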
On the % scale 0 is the no-effect control and ±100 the full control effect; potency means the concentration at half of the fitted maximal effect.

Row | Compound | activity change, negative = cytotoxicity | Potency
1 | Cc1csc(NCC(=O)c2c[nH]c3ccccc23)n1 | -17.4% (inactive) | –
2 | Nc1nc(NCCCN2CCOCC2)nc(Nc2ccccc2)c1[N+](=O)[O-] | – | 23.1 µM (active)
3 | CCN1CCN(c2ccc([N+](=O)[O-])cc2C(=O)c2ccc(Cl)cc2)CC1 | – | 23.1 µM (active)
4 | CCCCC(CCC(=O)Nc1ccc(C(=O)OCC)cc1)C(=O)O (configuration not stated) | 3.69% (inactive) | –
5 | COC(=O)c1ccc2c(c1)S(=O)(=O)NC2C (configuration not stated) | 35.1% (inactive) | –
6 | CCc1nc2ccc(C(=O)N(C)Cc3ccco3)cn2c1N(C)C(=O)Cc1ccccc1 | 2.02% (inactive) | –
7 | CN(c1ccccc1)S(=O)(=O)c1cc(C(=O)Nc2nc3ccccc3[nH]2)ccc1Cl | – | 3.66 µM (active)
8 | CC(=O)c1ccc(-c2cnc3c(NC=O)cc(-c4cccc(NS(C)(=O)=O)c4)cn23)cc1 | 0.977% (inactive) | –
9 | CCOc1ncccc1C(=O)Nc1ccc2c(c1)OCCO2 | -3.64% (inactive) | –
10 | COCCNC(=O)C1(C)CCCN(Cc2cccc(F)c2)C1 (configuration not stated) | 5.35% (inactive) | –
11 | Cc1ccc(OCCSc2nc(-c3cccs3)nc3cc(=O)[nH]n23)cc1Cl | -5.26% (inactive) | –
12 | CCOC(=O)C1=CCC(c2ccc(F)cc2)N(S(=O)(=O)c2ccc(C)cc2)C1 (configuration not stated) | -0.713% (inactive) | –
13 | CCOC(=O)c1cc2cc(OC)ccc2n1C1CCN(C)CC1 | 17.4% (inactive) | –
14 | COC(=O)C[C@@H]1C=C[C@@H](NS(=O)(=O)c2cccc(OC)c2)[C@@H](CO)O1 | -3.47% (inactive) | –
15 | O=C(c1cc(Cl)cc(Cl)c1)N1CCC(=O)N(C(COCc2ccccc2)Cc2ccccc2)CC1 (configuration not stated) | 0% (inactive) | –
16 | Cc1ccc(C(=O)NCCNC(=O)c2cnccn2)cc1 | -5.06% (inactive) | –
17 | COC(=O)c1c(NC(=O)CSc2nncs2)sc2c1CCCCC2 | – | 23.1 µM (active)
18 | C#C[C@]1(O)CC[C@H]2[C@@H]3CCC4=CC(=O)CC[C@@H]4[C@H]3CC[C@@]21CC | – | 13 µM (active) and 7.31 µM (active)
19 | COC(=O)c1ccc(C2C(C(=O)Nc3ccccc3)=C(C)Nc3nc4ccccc4n32)cc1 (configuration not stated) | -5.17% (inactive) | –
20 | CC1(C(=O)Nc2cccc3c2CCCC3)CCN1C(=O)C1(c2ccccc2)CC1 (configuration not stated) | -0.882% (inactive) | –
21 | CCOc1ccc(NC(=O)C2CCCN(C(=O)Nc3ccccc3)C2)cc1 (configuration not stated) | – | 14.6 µM (active)

Row | Compound | activity change, negative = cytotoxicity | Potency
22 | COc1ccc(C)cc1-n1c(-c2ccc(C)cc2)cc2c1CC(C)(C)CC2=O | -3.87% (inactive) | –
23 | CC(=O)NC1=NN(C(C)=O)C(C)(c2ccc(Cl)s2)S1 (configuration not stated) | – | 5.8 µM (active)
24 | CCOC(=O)c1cc2cc(C)ccc2[nH]1 | 0.803% (inactive) | –
25 | Cc1cc(Cl)ccc1NC(=O)Cc1ccc(NC(=O)N2CCCCc3ccccc32)cc1 | 5.96% (inactive) | –
26 | Cc1ccc(C)c(N2CCN(C(=O)Cn3ncc4c(=O)oc5ccc(C)cc5c43)CC2)c1 | 6.55% (inactive) | –
27 | COc1ccc([N+](=O)[O-])cc1NC(=O)C(C)OC(=O)C1c2ccccc2Oc2ccccc21 (configuration not stated) | – | 9.2 µM (active)
28 | CCc1nnc(NC(=O)C2CC(=O)N(c3ccc4c(c3)OCCO4)C2)s1 (configuration not stated) | 0% (inactive) | –
29 | Cc1cccc2cc(CN(Cc3cccs3)C(=S)NCc3ccco3)c(=O)[nH]c12 | – | 3.66 µM (active)
30 | COc1ccccc1CCNC(=O)c1cnccn1 | – | 16.4 µM (active)
31 | COc1cccc(CN2CCC(C(=O)NC(c3ccc4c(c3)OCO4)c3ccccn3)CC2)c1 (configuration not stated) | 3.03% (inactive) | –
32 | CC1(C)CC(=O)C=C(c2ccccc2CO)C1=O | 0% (inactive) | –
33 | Cc1nn(-c2ccccc2)nc1C(=O)OCC(=O)N1CCCCC1C (configuration not stated) | – | 23.1 µM (active)
34 | Cc1cccc(-c2cnc(C(O)c3cc(C)cc(C)c3)[nH]2)c1 (configuration not stated) | -1.95% (inactive) | –
35 | CCCCCCC1(C)NC(c2ccc3c(c2)OCO3)=CC(c2ccccc2O)N1 (configuration not stated) | 21.4% (inactive) | –
36 | CCCc1ccc(OCC(=O)NNC(=S)NC(=O)c2ccco2)cc1 | -7.59% (inactive) | –
37 | Nc1ncnc2nnsc12 | -6.07% (inactive) | –
38 | COc1ccc(CCNC(=O)c2cn(C)c3ccc(S(=O)(=O)N(C)C4CCCCC4)cc3c2=O)cc1OC | 6.74% (inactive) | –
39 | C[C@H](CO)N1C[C@H](C)[C@@H](CN(C)C(=O)c2cccc(F)c2)Oc2cc(-c3cncnc3)ccc2S1(=O)=O | -5.26% (inactive) | –
40 | CCOC(=O)N1CCN(C(=O)c2ccccc2N(Cc2ccccc2)S(=O)(=O)c2ccc(OC)cc2)CC1 | – | 20.6 µM (active)
41 | CN1C[C@@H](CO)O[C@@H](n2cnc3c(N4CCN(CCO)CC4)ncnc32)C1 | 7.63% (inactive) | –
42 | CC1CCCN(CC(=O)Nc2cc(Cl)ccc2Oc2ccccc2)C1 (configuration not stated) | 2.14% (inactive) | –

Row | Compound | activity change, negative = cytotoxicity | Potency
43 | O=C(OCC(=O)N1CCCCCC1)c1cccc(Cl)c1Cl | 1.14% (inactive) | –
44 | CCOc1ccc(S(=O)(=O)Nc2ccc(OC)nc2)cc1 | -0.792% (inactive) | –
45 | CC(=O)c1ccc(NC(=O)c2nc(-c3ccc(C)cc3)n3c2CCCCC3)cc1 | – | 20.6 µM (active)
46 | O=S1(=O)CC(N2CCSCC2)CN1Cc1cn(Cc2cccc(Cl)c2)nn1 (configuration not stated) | 12.2% (inactive) | –
47 | CCOc1cc(/C=N/NC(=O)c2ccncc2)cc(Br)c1O | 23.2% (inactive) | –
48 | CC1(C(=O)Nc2cccc3c2CCCC3)CCN1C(=O)CCc1ccc(Cl)cc1Cl (configuration not stated) | -8.74% (inactive) | –
49 | CC(C)C[C@@H]1Cc2[nH][nH]c(=O)c2[C@H](CCc2ccccc2)O1 | -23.4% (inactive) | –
50 | COc1ccccc1NC(=O)COC(=O)COc1ccccc1F | 14.3% (inactive) | –
51 | COc1ccc(CSc2nnnn2-c2ccc(C(=O)O)cc2)cc1 | 0% (inactive) | –
52 | N#Cc1cnn2cc(CCN3CCOCC3)c(-c3ccc(F)cc3)nc12 | -3.16% (inactive) | –
53 | Cc1ccc(OCC(=O)NC(C)c2ccccc2)cc1C (configuration not stated) | 17.2% (inactive) | –
54 | COC(=O)c1c(NC(=O)CN2C(=O)NC(CCc3ccccc3)C2=O)sc2c1CCCCC2 (configuration not stated) | 0.551% (inactive) | –
55 | CC(C)OC(=O)c1ccc(NCc2cc(O)ccc2O)cc1Cl | -6.71% (inactive) | –
56 | Cc1ccc2nc(-c3ccccc3)c(CC3CCCCC3)n2c1 | 8.28% (inactive) | –
57 | Cc1ccc(CNC(=O)CSc2c3c(nc4cc(Cl)ccc24)CCCC3)cc1 | 6.96% (inactive) | –
58 | CCOC(=O)COc1ccc([N+](=O)[O-])cc1 | -5.01% (inactive) | –
59 | CC1=C(C(=O)N2CCOCC2)CC(CC(=O)NCCN2CCOCC2)C(=O)N1CCC1=CCCCC1 (configuration not stated) | 63.2% (inactive) | –
60 | COc1ccc(S(=O)(=O)N2CCC(C(=O)N3CCc4ccccc4C3)CC2)cc1OC | – | 13 µM (active)
61 | CC(C)(C)NC(=O)C(CCc1ccccc1)n1c(=O)c(-c2ccccc2)nc2ccccc21 (configuration not stated) | -14% (inactive) | –
62 | CCN(CCCNC(=O)Cn1ncc2c3ccccc3n(C)c2c1=O)Cc1ccccc1 | 10.1% (inactive) | –

Source: PubChem BioAssay AID1347076 (National Center for Advancing Translational Sciences (NCATS), 2019)
